# Data taken from PubChem BioAssay (EPA / NIEHS).
# Calls of active or inactive are those of the source. Rule for the calls: active = hit-call score of the fitted dose curve at least 0.9, where 1 is the maximum; inactive = score below 0.9.
# Assay: ATG_M_06_CIS: Attagene CIS-FACTORIAL HepG2 Assay for M06 Transcription Factor (Internal Marker) (AID 2282950)
# Details: HepG2 Attagene CIS-FACTORIAL M06 internal marker reporter; actives raise or lower the signal
# Protocol: ATG_CIS is a cell-based, multiplexed-readout assay that uses HepG2, a human liver cell line, with measurements taken at 24 hours after chemical dosing in a 24-well plate.ATG_M_06_CIS is one of 52 assay component(s) measured or calculated from the ATG_CIS assay. It is designed to make measurements of mRNA induction, a form of inducible reporter, as detected with fluorescence intensity signals by Reverse transcription polymerase chain reaction (RT-PCR) and Capillary electrophoresis technology.Data from the assay component ATG_M_06_CIS was analyzed into 1 assay endpoint. This assay endpoint, ATG_M_06_CIS, was analyzed with bidirectional fitting relative to DMSO as the negative control and baseline of activity. Using a type of inducible reporter, measures of mRNA for gain or loss-of-signal activity can be used to understand the background control at the transcription factor-level as they relate to the gene . Furthermore, this assay endpoint can be referred to as a secondary readout, because this assay has produced multiple assay endpoints where this one serves a background control function. To generalize the intended target to other relatable targets, this assay endpoint is annotated to the background measurement intended target family, where the subfamily is internal marker.
# Human liver HepG2 cells are transiently transfected with multiple reporter transcription units (MRTUs) in 6-well plates using FuGene 6 reagent (Roche; 3 ml FuGene/1 mg DNA). The MRTU constructs are regulated by a cis-regulating element (promoter). […] A major difference between the CIS and TRANS system is that in CIS activities of endogenous TFs are measured, whereas the TRANS assay evaluates changes in activities of exogenous, chimeric NR-Gal4 proteins. […] At the end of 24 hour incubation, total RNA was isolated using TriZol reagent (Invitrogen). The isolated RNA is then reverse-transcribed using oligo(dT) primer and Mo-MLV reverse transcriptase (Invitrogen) with DNAse I (Ambion) treatment for 30 min. The one-tenth of the produced cDNA was amplified by PCR using Taq DNA polymerase (Invitrogen) and two reporter sequence-specific primers. The PCR products were fluorescently labeled by primer extension with 6-arboxyfluorescein (6-FAM) 5'-labeled reporter sequence-specific primer (2 min at 95 C, 20 s at 68 C and 10 min at 72 C) and these products were digested with 5U of HpaI (New England Biolabs) for 2h at 37 C. The fragments were purified using Qiaquick PCR columns (Qiagen), analyzed on an ABI 3130xL genetic analyzer (Applied Biosystems) with peak positions identified by using a set of X-rhodamine (ROX)-labeled MapMarker1000 molecular weight standards (BioVentures). The raw capillary electrophoresis data was processed using Attagraph software (Attagene).
row,SMILES,outcome
1,Nc1ccc(N=Nc2ccccc2)cc1,inactive
2,C[C@]12C=CC3=C4CCC(=O)C=C4CC[C@H]3[C@@H]1CC[C@@H]2O,inactive
3,c1ccc(N=Nc2ccccc2)cc1,inactive
4,CCOC(=O)[C@]1(c2ccccc2)Oc2ccccc2[C@@H]1N,inactive
5,CCCCC(CC)COC(=O)c1ccc(C(=O)OCC(CC)CCCC)c(C(=O)OCC(CC)CCCC)c1 (stereo not given),inactive
6,c1ccc2c(c1)-c1cccc3cccc-2c13,inactive
7,[As]#[In],inactive
8,N#CC(Br)Br,inactive
9,CCCCCCCCOC(=O)c1ccc(C(=O)OCCCCCCCC)c(C(=O)OCCCCCCCC)c1,inactive
10,CCCCCCCCCCCCCN1CC(C)OC(C)C1 (stereo not given),inactive
11,OCCOCCO,inactive
12,CCN(CC)N=O,inactive
13,CC(C)COC(=O)c1ccccc1C(=O)OCC(C)C,inactive
14,ClC1=C(Cl)C2(Cl)C3C(Cl)C=CC3C1(Cl)C2(Cl)Cl (stereo not given),inactive
15,CCN(CC)CCO,inactive
16,CN(C)c1ccccc1,inactive
17,CC(O)CCO (stereo not given),inactive
18,[O-][Cl+]O,inactive
19,N#CC(Br)(Br)C(N)=O,inactive
20,Cc1ccc(N=C=O)cc1N=C=O,inactive

row,SMILES,outcome
1,Clc1ccccc1Cl,inactive
2,CN(C)c1ccc(C(=O)c2ccc(N(C)C)cc2)cc1,inactive
3,COC(=O)Nc1nc2ccccc2[nH]1,inactive
4,O=C1CCCO1,inactive
5,Oc1ccccc1Cl,inactive
6,Cc1ccc(N)c(N)c1,inactive
7,O=P(OCCCl)(OCCCl)OCCCl,inactive
8,Nc1ccc(Oc2ccc(N)cc2)cc1,inactive
9,C1=Cc2cccc3cccc1c23,inactive
10,CC(C)N(Cc1ccccc1)C(=O)C(C)(C)C,inactive
11,Nc1cc(Cl)cc(C(=O)O)c1Cl,inactive
12,Clc1ccc(C(c2ccc(Cl)cc2)C(Cl)Cl)cc1,inactive
13,Clc1ccc(C(c2ccc(Cl)cc2)C(Cl)(Cl)Cl)cc1,inactive
14,O=[N+]([O-])C(Br)(CO)CO,inactive
15,CCC12COCN1COC2,inactive
16,Cc1ccc(N)cc1,inactive
17,Oc1ccc2ccc3cccc4ccc1c2c34,inactive
18,CCNS(=O)(=O)C(F)(F)C(F)(F)C(F)(F)C(F)(F)C(F)(F)C(F)(F)C(F)(F)C(F)(F)F,inactive
19,COC(=O)c1ccccc1N,inactive
20,CN(C)C(=O)Nc1ccc(Cl)cc1,inactive
